Results as given in the supplement of paper PMC13380429.

System: Vero E6 infected with SARS-CoV-2
Experiment: inhibition of SARS-CoV-2 cytopathic effect; higher = more antiviral protection, active = above 15
Conditions: 48 h

Measured: inhibition of SARS-CoV-2 cytopathic effect

C[C@]12CCC(=O)C=C1C=C[C@@H]1[C@@H]2CC[C@@]2(C)[C@H]1CC[C@@]21CCC(=O)O1 [canrenone]
inactive: 1 nM -1.44% | 8.33 nM -1.41% | 100 nM -2.85% | 833.33 nM -2.53% | 10000 nM 6.34%

CC(C)(C)c1ccc(-c2nc3c(N4CCN(Cc5ccc6nccnc6c5)CC4)cccc3[nH]2)cc1
inactive: 1 nM 1.45% | 8.33 nM 1.91% | 100 nM 1.44% | 833.33 nM -0.5% | 10000 nM 4.93%

Cc1cc(Nc2cc(N3CCN(C)CC3)nc(Sc3ccc(NC(=O)C4CC4)cc3)n2)n[nH]1 [tozasertib]
inactive: 1 nM -0.96% | 8.33 nM -0.86% | 100 nM -0.22% | 833.33 nM 0.2% | 10000 nM -4.18%
